# Keap1 Nrf2 FP: disrupts human Keap1 binding to Nrf2 peptide | Q14145 | Keap1 Kelch-Nrf2 peptide fluorescence polarization, 1536-well | inhibition, % at 9.4 µM | 0.15% of 340,000 active; in the data active = inhibition above about 12%;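 also: human Keap1 Kelch domain with fluorescein labeled Nrf2 9mer peptide probe; 0% = neutral control wells and 100% = peptide positive control; higher means more block of Keap1 binding to Nrf2 peptide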
# Target sequence (Q14145 whole entry, looked up, the tested form may be a part): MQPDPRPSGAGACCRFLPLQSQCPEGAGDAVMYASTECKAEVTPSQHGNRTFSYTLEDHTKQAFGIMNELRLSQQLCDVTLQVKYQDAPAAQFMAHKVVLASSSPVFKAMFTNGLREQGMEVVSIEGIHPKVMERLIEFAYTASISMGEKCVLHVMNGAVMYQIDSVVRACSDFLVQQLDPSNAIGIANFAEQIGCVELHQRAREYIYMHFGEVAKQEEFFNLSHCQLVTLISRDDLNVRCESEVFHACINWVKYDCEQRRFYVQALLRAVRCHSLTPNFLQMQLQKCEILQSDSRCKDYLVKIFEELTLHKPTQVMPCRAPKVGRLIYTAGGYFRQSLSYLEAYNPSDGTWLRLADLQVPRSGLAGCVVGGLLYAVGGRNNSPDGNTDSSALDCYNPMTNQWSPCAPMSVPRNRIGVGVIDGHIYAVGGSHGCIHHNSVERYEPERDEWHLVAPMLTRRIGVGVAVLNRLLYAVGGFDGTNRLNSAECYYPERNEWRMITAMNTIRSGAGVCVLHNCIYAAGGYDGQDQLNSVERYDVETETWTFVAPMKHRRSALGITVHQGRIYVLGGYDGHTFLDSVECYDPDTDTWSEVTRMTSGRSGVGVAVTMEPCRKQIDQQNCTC
# RTF Ca sens inh: cardiac RTF calcium desensitization | inhibition, % at 7.15 µM | IANBD-labeled cardiac RTF, Ca2+ fluorescence | 0.12% of 340,000 active;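 active = inhibition above the mean inhibition of all tested compounds plus 3 SD, cut at about 17% in these data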;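 also: assay run at fixed EC70 calcium of 1.6 mM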
# C-LANA FP: KSHV C-LANA DNA binding inhibition; MBP-C-LANA/FAM-LBS DNA binding, fluorescence polarization; inhibition, % at 9 µM; 0.078% of 340,000 active;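 active = highest replicate inhibition at or above 60% at 9 µM, even if other replicates fall short; inactive = all replicates below 60% inhibition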;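 also: 0% = neutral control wells and 100% = 4 µM acridine orange control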
# eLon inh: inhibitors of E. coli Lon protease | P0A9M0 | purified E. coli Lon protease, fluorescence polarization | inhibition, % at 7.94 µM | 0.42% of 360,000 active; in the data active = inhibition above about 13%, passing the limit was not always enough;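 also: 0% = enzyme with probe and DMSO and 100% = no enzyme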
# LANA-H2A inh: blocks KSHV LANA binding to histone H2A/H2B | Q9QR71 | cell-free LANA-H2A/H2B peptide, fluorescence polarization | inhibition, % (test concentration not listed) | 0.6% of 320,000 active; in the data active = inhibition mostly above about 10%, no sharp cut-off; inactive = mostly below about 6.7%
# cardiac RTF act: increases calcium sensitivity of human cardiac regulated thin filaments; P19429+P45379; IANBD-labeled TnC RTF fluorescence at EC20 calcium; 0% EC20 calcium, 100% full calcium; activation, % at 7.2 µM; 0.24% of 340,000 active; AID 493008;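 active = activation above the mean over all tested compounds plus 3 SD, cut at about 30% in these data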;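 also: rise in fluorescence read as greater calcium sensitivity of cardiac thin filaments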
# E coli Lon conf: confirmation of E. coli Lon protease inhibitors; shares compounds with eLon inh; purified E. coli Lon, fluorescence polarization; inhibition, % at 7.94 µM; 31% of 1,400 active; AID 602230; in the data active = inhibition above about 16%;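 also: 0% = enzyme with probe and DMSO and 100% = no enzyme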
# Active calls of the source: *; . = no result shown; + = active, no number. A selection: hits, their analogues and other compounds. The true share with any hit is near 1.3%.
SMILES,Keap1 Nrf2 FP,RTF Ca sens inh,C-LANA FP,eLon inh,LANA-H2A inh,cardiac RTF act,E coli Lon conf
O=C(N=Nc1c(O)[nH]c2ccc(Br)cc12)c1ccco1,.,.,.,-19,.,.,.
CCOC(=O)c1ccc(OCCOc2ccccc2C)cc1,-1,-11,0,-2,0,1,.
CC(=O)C1=C(O)C(=O)N(c2ccc(Br)cn2)C1c1ccc(F)cc1 (stereo unspecified),7,-5,8,28*,-3,0,1
NNC(=O)CCn1c2ccccc2c2ccccc21,1,-10,-1,21*,-2,5,-8
O=C(c1ccc2c(c1)CCN2S(=O)(=O)c1ccccc1)N1CCN(c2ccccc2F)CC1,-2,2,-1,18*,.,-2,4
CCC(C)NC(=O)c1ccc(CN2CCc3ccccc3C2)cc1 (stereo unspecified),-4,-2,0,3,-3,5,.
Cc1ccccc1-n1ccnc1SCC(=O)Nc1cccc(S(=O)(=O)NC2=NCCC2)c1,0,-8,0,17*,-1,1,-1
C=CCCC(=O)NC1CCCc2c1cnn2-c1ccccc1F (stereo unspecified),-5,-4,-1,29*,1,0,2
Cc1c(Cl)cccc1NC(=O)CNC(=O)CCCc1nc2ccccc2c(=O)[nH]1,.,-6,.,2,.,3,.
CSC(=NC(C)c1ccccc1)NS(=O)(=O)c1cccs1 (stereo unspecified),-5,6,-2,-15,5,-3,.
CC1CCN(C2(O)C(=O)Nc3ccc([N+](=O)[O-])cc32)CC1 (stereo unspecified),-3,1,-1,-8,2,-3,.
COc1ccc2[nH]cc(CCNC(=O)CC[C@H]3O[C@@H](n4cc(C)c(=O)[nH]c4=O)C[C@@H]3O)c2c1,-2,-2,0,13*,.,5,0
CN1CCN(C(=O)/C(=C/c2cccs2)NC(=O)c2ccco2)CC1,1,-1,-1,4,6,11,.
CC1(C)CC(=O)C/C(=N/NC(=O)COc2ccc(Cl)cc2Cl)C1,2,-13,1,25*,1,-3,7
O=C(COC(=O)CNS(=O)(=O)c1c(F)cccc1F)NC(=O)NC1CCCCC1,0,3,1,27*,0,-3,-8
CCN(C(=O)CSc1nnc(-c2ccccc2OC)n1N)c1c(N)n(Cc2ccccc2)c(=O)[nH]c1=O,-4,-1,0,3,.,7,.
CC(C)[C@H](NC(=O)c1ccccc1F)C(=O)OCC(=O)NC(=O)NC1CCCCC1,-8,-3,1,-4,-1,1,.
N#CC(C#N)=C1C=C2C=C(N3CCCCC3)CCC2CC1 (stereo unspecified),.,.,.,.,-152,.,.
CCN(c1c(C)n(C)n(-c2ccccc2)c1=O)S(C)(=O)=O,1,-18,0,69*,2,0,-22
COCC(C)n1c(C)cc(C(=O)COC(=O)c2cccn2C)c1C (stereo unspecified),4,0,-2,-5,3,0,.
Cc1ccc2cccnc2c1NC(=S)NC(=O)c1ccccc1,-7,-6,0,19*,2,-4,2
Cn1c(CNC(=O)Nc2cccc(Cl)c2)nnc1SCc1ccccc1,-6,-1,0,15*,0,4,-13
N#CC1(C#N)COC23CCCCC2C1(C#N)C(=N)O3 (stereo unspecified),21*,-35,45,23*,10,22,10
COc1ccc(CCNC(=O)CN2C(=O)CSc3ccc(S(=O)(=O)N4CCOCC4)cc32)cc1OC,-1,-5,2,1,2,-4,.
CCNc1cccc2c1C(=O)N(C)C2=O,-1,-67,0,151*,-4,46*,165*
COC(=O)c1ccc(-c2nc(CN3CCN(C(=O)c4ccco4)CC3)c(C)o2)cc1,.,.,.,15*,.,.,-2
CC(C)S(=O)(=O)c1csc(NC(=O)Nc2cccc([N+](=O)[O-])c2)c1Cl,-1,1,1,22*,7,-1,-6
COc1ccc(OC)c(C=NNC(=O)c2ccc(NS(=O)(=O)c3cccs3)cc2)c1,.,.,.,-5,1,.,.
CC(C)(C)N(Cc1ccccc1)C(=O)c1cc2ccccc2o1,4,-6,0,-12,4,1,.
COc1ccc(C(=O)N2CCN(Cc3ccc4c(c3)OCO4)CC2)cc1OC,0,-3,0,-5,-2,-4,.
